Test results taken from PubChem BioAssay.
The source made the active and inactive calls. Unless noted, how the calls were made is not given here.

Experiments:
[1] = system: Wnt5a (protein binding on small-molecule microarray); assay: small molecules binding Wnt5a protein – biophysical, small-molecule microarray, 635/667 nm fluorescence, primary screen (AID 1142); details: 635 nm fluorescence, higher = more signal;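 further: fluorescence read at 667 nm with signal to noise per printed feature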
[2] = ATP-based viability of Huh7 replicon cells – cell-based, CellTiter-Glo luminescence, basal, 48 h, cytotoxicity control for HCV replication inhibitor project, primary screen (AID 1143); details: higher = more signal, called active from +8 up or from −8 down;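 further: Huh7 hepatoma cells carrying a hepatitis C replication reporter with no stimulus; test concentration not given here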
[3] = Pseudomonas biofilm growth suppression – PAO1 strain, BacTiter-Glo luminescence, LB-PBS, primary screen (AID 1144); details: P. aeruginosa PAO1 biofilm, 12 h, higher = more signal
[4] = basal CRE-LacZ reporter activity in PC12 – cell-based, unstimulated, primary screen (AID 1145); details: no forskolin, luminescence, 4.5 h, higher = more signal, called active from +8 up or from −8 down
[5] = forskolin-driven CRE-LacZ activity in PC12 – cell-based, CRE-LacZ reporter, forskolin-stimulated, primary screen (AID 1146); details: luminescence, 4.5 h, higher = more signal, called active from +8 up or from −8 down;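 further: PC12 cells with 6xCRE LacZ reporter stimulated by forskolin 10 µM; beta-galactosidase reporter signal reflecting CREB driven transcription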
[6] = biological target: Streptavidin (Streptomyces avidinii) (UniProt P22629); assay: compounds binding control protein streptavidin – biophysical, small-molecule microarray, 635/667 nm fluorescence, artefact control for SMM compound annotation, primary screen (AID 1147); details: higher = more signal;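 further: signal reflects streptavidin binding to arrayed compounds as a control protein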
[7] = probe aInhba binding on compound microarray – biochemical, small-molecule microarray, 635/667 nm fluorescence, primary screen (AID 1148); details: higher = more signal;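 further: score merges 667nm spot fluorescence with signal-to-noise for antibody binding to printed compounds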
Torsin-1A (Homo sapiens) [8] = biological target: Torsin-1A (Homo sapiens) (UniProt O14656); assay: TOR1A wild-type binding on microarray – cell lysate, small-molecule microarray, lysate, 635/667 nm, primary screen (AID 1149); details: COS7 hTOR1A-WT lysate, 635 nm fluorescence, higher = more signal
Torsin-1A (Homo sapiens) [9] = biological target: Torsin-1A (Homo sapiens) (UniProt O14656); assay: torsin A mutant lysate binding on microarrays – cell lysate, small-molecule microarray, COS7 lysate, 635/667 nm fluorescence, primary screen (AID 1150); details: COS7 hTOR1A mutant lysate, 635 nm fluorescence, higher = more signal;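 further: score pools 667 nm emission and signal to noise measuring lysate protein binding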
[10] = system: Sonic hedgehog protein (Shh); assay: Sonic hedgehog microarray binding compounds – biochemical, small-molecule microarray, 635/667 nm fluorescence, primary screen (AID 1151); details: 635 nm fluorescence, higher = more signal;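 further: Shh protein binding to compounds spotted on small-molecule microarray slides; score combines spot fluorescence intensity with signal-to-noise across triplicate slides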
[11] = optical density shifts of acrAB sulA E. coli – strain DRC41, OD650, 48 h, E. coli filamentation inducer project, primary screen (AID 1152); details: higher = more signal, called active from +8 up or from −8 down;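 further: E. coli MC1000 strain DRC41 lacking acrAB efflux pump and sulA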
[12] = probe aLefty1 binding on compound microarray – biochemical, small-molecule microarray, 635/667 nm fluorescence, primary screen (AID 1153); details: higher = more signal;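 further: score merges spot fluorescence with signal-to-noise ratio from the scanned slide images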
[13] = plasmodial surface anion channel blockers, osmotic lysis – cell-based, P. falciparum Indochina, OD700, 1 h, primary screen (AID 1154); details: P. falciparum Indochina infected RBC osmotic lysis, higher = more signal, called active from +8 up or from −8 down
[14] = plasmodial surface anion channel blockers, osmotic lysis – cell-based, P. falciparum Indochina, OD700, 2 h, primary screen (AID 1155);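 further: lysis reports solute entry through the parasite surface anion channel PSAC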; details: P. falciparum Indochina infected erythrocytes, higher = more signal, called active from +8 up or from −8 down
[15] = changes in parasitized red cell lysis, either direction – P. falciparum Indochina, OD700, 3 h, PSAC antagonist project, primary screen (AID 1156); details: P. falciparum-infected erythrocytes, osmotic lysis, higher = more signal, called active from +8 up or from −8 down
[16] = plasmodial surface anion channel blockers, osmotic lysis – cell-based, P. falciparum Indochina, OD700, 18 h, primary screen (AID 1157); details: P. falciparum Indochina infected erythrocytes, osmotic lysis OD700, 18 h; higher = more signal, called active from +8 up or from −8 down
[17] = S6 kinase pathway phospho-S6 level changes – cell-based, A549, cytoblot, luminescence, serum-stimulated, primary screen (AID 1158); details: 5 h, higher = more signal;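 further: serum-stimulated A549 lung adenocarcinoma cells; signal is phosphorylated S6 detected by cytoblot immunostaining with HRP secondary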
[18] = biological target: NADPH oxidase 2 (Homo sapiens) (UniProt P04839); assay: compounds shifting NOX2 Amplex Red fluorescence – cell-based, HEK293-NOX2, PMA-stimulated, NOX inhibitor project, primary screen (AID 1159); details: 45 min, higher = more signal, called active from +8 up or from −8 down; further: test concentration not given here
[19] = biological target: NADPH oxidase 4 (Homo sapiens) (UniProt Q9NPH5); assay: compounds shifting NOX4 Amplex Red fluorescence – cell-based, HEK293-NOX4, tetracycline-induced, NOX inhibitor project, primary screen (AID 1160); details: HEK293-NOX4, Amplex Red H2O2 fluorescence, 45 min; higher = more signal, called active from +8 up or from −8 down
[20] = biological target: NADPH oxidase 5 (Homo sapiens) (UniProt Q96PH1); assay: compounds shifting NOX5 Amplex Red fluorescence – cell-based, HEK293-NOX5, NOX inhibitor project, primary screen (AID 1161); details: HEK293-NOX5, ionomycin, 45 min, higher = more signal
Sequence of NADPH oxidase 5 (Homo sapiens) (Q96PH1 whole entry, looked up): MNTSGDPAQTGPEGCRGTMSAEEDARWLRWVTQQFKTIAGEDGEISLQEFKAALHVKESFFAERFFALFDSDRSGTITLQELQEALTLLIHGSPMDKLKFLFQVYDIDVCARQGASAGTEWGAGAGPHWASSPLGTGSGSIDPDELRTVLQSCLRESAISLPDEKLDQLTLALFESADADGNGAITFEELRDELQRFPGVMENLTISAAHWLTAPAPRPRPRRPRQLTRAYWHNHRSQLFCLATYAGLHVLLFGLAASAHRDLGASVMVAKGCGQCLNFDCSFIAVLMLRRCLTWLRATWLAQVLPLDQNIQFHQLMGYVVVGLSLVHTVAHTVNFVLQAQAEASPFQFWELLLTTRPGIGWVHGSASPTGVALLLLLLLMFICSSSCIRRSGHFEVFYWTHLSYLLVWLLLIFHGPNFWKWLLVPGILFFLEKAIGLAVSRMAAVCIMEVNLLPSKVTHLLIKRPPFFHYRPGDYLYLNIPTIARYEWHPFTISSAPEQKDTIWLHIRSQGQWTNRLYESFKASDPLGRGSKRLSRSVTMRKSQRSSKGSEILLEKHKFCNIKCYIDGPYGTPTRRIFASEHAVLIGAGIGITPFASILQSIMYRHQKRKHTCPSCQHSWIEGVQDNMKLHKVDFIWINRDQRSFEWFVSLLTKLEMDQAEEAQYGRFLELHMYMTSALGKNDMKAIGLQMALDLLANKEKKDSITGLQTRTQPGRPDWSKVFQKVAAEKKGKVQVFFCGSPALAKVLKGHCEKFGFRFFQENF

Sequence of Streptavidin (Streptomyces avidinii) (P22629 whole entry, looked up): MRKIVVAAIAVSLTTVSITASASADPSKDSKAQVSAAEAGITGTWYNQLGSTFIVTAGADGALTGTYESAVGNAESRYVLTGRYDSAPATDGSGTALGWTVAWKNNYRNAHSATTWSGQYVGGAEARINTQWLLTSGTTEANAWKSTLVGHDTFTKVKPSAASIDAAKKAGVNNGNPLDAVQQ
Sequence of NADPH oxidase 2 (Homo sapiens) (P04839 whole entry, looked up): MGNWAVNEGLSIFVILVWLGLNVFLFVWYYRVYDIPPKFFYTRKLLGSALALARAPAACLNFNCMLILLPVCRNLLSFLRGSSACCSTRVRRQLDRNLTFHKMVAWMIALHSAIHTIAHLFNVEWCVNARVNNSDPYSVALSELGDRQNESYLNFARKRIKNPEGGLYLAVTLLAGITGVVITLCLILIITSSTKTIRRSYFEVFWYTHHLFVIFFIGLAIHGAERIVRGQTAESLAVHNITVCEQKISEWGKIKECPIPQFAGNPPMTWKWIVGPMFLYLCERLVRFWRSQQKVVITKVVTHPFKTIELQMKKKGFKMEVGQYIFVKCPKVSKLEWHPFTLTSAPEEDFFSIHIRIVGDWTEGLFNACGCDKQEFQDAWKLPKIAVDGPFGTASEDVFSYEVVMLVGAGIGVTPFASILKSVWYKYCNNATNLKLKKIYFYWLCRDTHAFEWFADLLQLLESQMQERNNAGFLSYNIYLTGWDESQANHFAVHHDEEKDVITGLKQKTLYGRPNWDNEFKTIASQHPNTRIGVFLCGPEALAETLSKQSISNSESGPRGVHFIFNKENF
Sequence of NADPH oxidase 4 (Homo sapiens) (Q9NPH5 whole entry, looked up): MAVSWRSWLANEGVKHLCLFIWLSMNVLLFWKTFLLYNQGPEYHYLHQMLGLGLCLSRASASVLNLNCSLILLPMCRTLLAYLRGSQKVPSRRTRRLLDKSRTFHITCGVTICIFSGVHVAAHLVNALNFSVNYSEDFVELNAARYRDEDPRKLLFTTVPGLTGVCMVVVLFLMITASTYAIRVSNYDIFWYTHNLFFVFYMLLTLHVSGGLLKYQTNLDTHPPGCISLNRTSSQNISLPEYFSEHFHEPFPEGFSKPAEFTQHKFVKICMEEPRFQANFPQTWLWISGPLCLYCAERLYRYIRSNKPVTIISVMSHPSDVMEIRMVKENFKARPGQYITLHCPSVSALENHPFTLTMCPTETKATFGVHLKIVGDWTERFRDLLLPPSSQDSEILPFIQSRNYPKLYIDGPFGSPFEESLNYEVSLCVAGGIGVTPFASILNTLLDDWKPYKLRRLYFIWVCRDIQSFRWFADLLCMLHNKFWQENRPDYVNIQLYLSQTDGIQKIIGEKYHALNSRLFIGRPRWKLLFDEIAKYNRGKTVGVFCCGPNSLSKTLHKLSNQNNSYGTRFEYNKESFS
Sequence of Torsin-1A (Homo sapiens) (O14656 whole entry, looked up): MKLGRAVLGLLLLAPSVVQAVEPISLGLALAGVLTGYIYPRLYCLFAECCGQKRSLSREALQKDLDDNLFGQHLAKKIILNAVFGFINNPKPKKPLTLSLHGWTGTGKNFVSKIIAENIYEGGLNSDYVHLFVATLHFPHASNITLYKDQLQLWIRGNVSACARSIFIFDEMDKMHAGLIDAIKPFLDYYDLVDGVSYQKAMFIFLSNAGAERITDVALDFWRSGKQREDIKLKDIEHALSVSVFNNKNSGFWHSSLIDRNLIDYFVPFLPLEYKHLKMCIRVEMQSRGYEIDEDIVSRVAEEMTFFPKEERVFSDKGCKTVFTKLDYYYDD

SMILES	composite z-score [1]	z-score [2]	z-score [3]	z-score [4]	z-score [5]	composite z-score [6]	composite z-score [7]	composite z-score (Torsin-1A (Homo sapiens) [8])	composite z-score (Torsin-1A (Homo sapiens) [9])	composite z-score [10]	z-score [11]	composite z-score [12]	z-score [13]	z-score [14]	z-score [15]	z-score [16]	z-score [17]	z-score [18]	z-score [19]	z-score [20]
CN(C)C(=O)[C@@]1(CCC(=O)OC(C)(C)C)N=C(c2ccc(OCCCO)cc2)O[C@H]1c1ccccc1CN=[N+]=[N-]	0.281	-0.292 (inactive)	-0.0794 (inactive)	0.148 (inactive)	0.27 (inactive)	0.457	0.0857	0.946	1.99	-0.733	0.476 (inactive)	0.121	14.6 (active)	1.39 (inactive)	0.668 (inactive)	0.447 (inactive)	-0.25	-1.73 (inactive)	-0.111 (inactive)	-0.901
COc1ccc([Si](C)(C)[C@H]2[C@H](CCO)O[C@@]3(C(=O)N(Cc4ccc(N5C(=O)c6ccccc6Oc6ccccc65)cc4)c4ccccc43)[C@@H]2C)cc1	-0.154	-5.43 (inactive)	-1.75 (inactive)	0.222 (inactive)	-0.986 (inactive)	-0.446	-0.0762	-1.08	-0.889	1.13	0.157 (inactive)	0.0211	4.29 (inactive)	2.83 (inactive)	-1.44 (inactive)	1.38 (inactive)	0.211	-0.681 (inactive)	2.36 (inactive)	1.9
CC1CC/C=C\[C@H]2OC34C=CCN(C(C)(C)C)C(=O)[C@H]3N(C(CO)C(C)C)C(=O)[C@@H]4C2C(=O)O1 (stereo not given in full)	0.0295	0.0336 (inactive)	1.4 (inactive)	-0.354 (inactive)	0.46 (inactive)	-0.324	-0.128	0.0733	0.931	0.774	-0.281 (inactive)	-0.142	0.462 (inactive)	0.451 (inactive)	0.44 (inactive)	0.404 (inactive)	-0.248	1.31 (inactive)	-0.568 (inactive)	2.34
C=C(C)[C@@H]1CC=C(C(O)C2C=CC3C(=O)N(c4ccccc4)C(=O)C3N2Nc2ccc(C#N)cc2)CC1 (stereo not given in full)	0.335	-0.133 (inactive)	-1.68 (inactive)	0.433 (inactive)	-0.345 (inactive)	1.48	0.361	0.202	0.454	-0.0706	-2.24 (inactive)	0.619	9.15 (active)	3.26 (inactive)	0.625 (inactive)	2.49 (inactive)	-0.66	-1.94 (inactive)	-3.56 (inactive)	-2.27
CCCCC(=O)N(CCN1CCOCC1)[C@@H]1CC(C(=O)NCCO)=C[C@H](Oc2c(I)cc(CO)cc2OC)[C@H]1O	-0.0408	0.0643 (inactive)	-0.141 (inactive)	1.4 (inactive)	-1.19 (inactive)	-0.0538	-0.253	0.314	-0.0203	0.655	1.4 (inactive)	-0.235	3.89 (inactive)	0.756 (inactive)	0.098 (inactive)	0.133 (inactive)	-0.0612	-0.381 (inactive)	0.577 (inactive)	0.613
CC1(C)C(=O)C(c2ccccc2)=C2CN3C(=O)N(CCc4ccccc4)C(=O)C3(Cc3ccc(C(F)(F)F)cc3)C=C21 (stereo not given)	0.437	-1.29 (inactive)	0.332 (inactive)	-0.379 (inactive)	0.866 (inactive)	1.19	0.196	-0.102	0.608	-1.01	-2.21 (inactive)	0.349	0.582 (inactive)	0.316 (inactive)	0.482 (inactive)	0.668 (inactive)	0.0875	-0.462 (inactive)	-1.68 (inactive)	-0.494
CCOC(=O)C1=CC[C@@H](c2ccccc2)N(S(=O)(=O)c2ccc(C)cc2)[C@H]1C=Cc1ccccc1	-0.109	-2.35 (inactive)	0.17 (inactive)	-0.0696 (inactive)	0.521 (inactive)	0.261	0.0713	0.0331	-0.0749	-0.723	-1.11 (inactive)	0.436	1.92 (inactive)	1.12 (inactive)	-0.684 (inactive)	0.779 (inactive)	-0.577	0.549 (inactive)	-0.395 (inactive)	0.884
O=C1C2C=CC(C(O)c3ccc4c(c3)OCO4)N(Nc3ccccc3)C2C(=O)N1c1ccccc1 (stereo not given)	0.096	-0.924 (inactive)	-0.648 (inactive)	0.44 (inactive)	0.993 (inactive)	1.52	0.143	-0.277	0.426	0.0743	-1.27 (inactive)	0.065	0.805 (inactive)	0.384 (inactive)	1.15 (inactive)	1.39 (inactive)	-0.777	-0.279 (inactive)	0.756 (inactive)	-1.12
